Screening data: PubChem BioAssay, National Center for Advancing Translational Sciences (NCATS)
TDP1 block: inhibitors of human tyrosyl-DNA phosphodiesterase TDP1. Q9NUW8. recombinant TDP1, AlphaScreen DNA substrate cleavage. 350,000 compounds, 0.28% hits. Potency, µM (highest dose often 130 µM), without a hit: at the highest dose activity change, negative = inhibition, actives largely listed as inhibitors; further: nearly all actives have a fitted effect of over 40% in size
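Steps: enzyme plus compound, 15 min RT; add biotin/phosphotyrosine-FITC oligonucleotide (15 nM final), react 5 min; add donor/acceptor beads (10 ug/ml final), 10 min; read AlphaScreen. Tdp1 at 1 nM final.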
VDR inhibitor: blocks the human vitamin D receptor; VDR-SRC2-3 peptide fluorescence polarization, 2 h; 400,000 compounds, 0.93% hits; Potency, µM, without a hit: max response, negative = inhibition, actives largely listed as inhibitors
Target sequence (P11473 whole entry, looked up): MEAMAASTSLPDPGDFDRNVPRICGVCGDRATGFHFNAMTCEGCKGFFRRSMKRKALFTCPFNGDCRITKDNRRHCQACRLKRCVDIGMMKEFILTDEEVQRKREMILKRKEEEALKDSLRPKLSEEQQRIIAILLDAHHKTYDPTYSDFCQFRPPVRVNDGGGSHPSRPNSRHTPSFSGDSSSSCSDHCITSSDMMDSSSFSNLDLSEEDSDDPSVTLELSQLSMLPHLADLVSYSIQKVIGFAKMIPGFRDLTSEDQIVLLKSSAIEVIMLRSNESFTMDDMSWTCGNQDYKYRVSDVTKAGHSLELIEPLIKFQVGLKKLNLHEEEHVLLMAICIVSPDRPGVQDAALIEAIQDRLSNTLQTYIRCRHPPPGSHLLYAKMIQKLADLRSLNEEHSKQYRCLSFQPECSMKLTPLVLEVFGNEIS
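Compounds are added to VDR with labelled SRC2-3 coactivator peptide and held 2 h at room temperature. Inhibition of the VDR–peptide interaction is then read as a change in fluorescence polarization.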
TDP1 cell CPT: DT40-hTDP1 cell growth loss with CPT; chicken DT40 Tdp1-/-;hTDP1 cells + 20 nM CPT, ATP luminescence, 48 h; Potency, µM (doses to about 46.2 µM), inactives show at the highest dose activity change, negative = growth inhibition, usual class: inhibitors; 420,000 compounds, 12% hits; AID 686979; further: nearly all actives have a fitted effect of over 55% in size
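Chicken DT40 Tdp1-/- cells stably complemented with human TDP1 were seeded at 400 cells/well in medium containing 20 nM camptothecin, exposed to pin-transferred compounds, and grown at 37 °C for at least 48 hr. Viability was read as ATP luminescence.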
TDP1 cell noCPT: qHTS for Inhibitors of human tyrosyl-DNA phosphodiesterase 1 (TDP1): qHTS in cells in absence of CPT | DT40 Tdp1-/- hTDP1 cells, no CPT, ATP luminescence, 48 h | AID 686978, 2013 | Potency, µM (top dose mostly 46.2 µM), for the others: at the top dose activity change, negative = growth inhibition, hits mostly inhibitors | 420,000 compounds, 15% hits; further: nearly all actives have a fitted effect of over 55% in size
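Cells were dispensed at 400 per well, compounds added by pin tool, plates incubated ≥48 hr at 37 °C, then CellTiter-Glo added for 30 min at room temperature before luminescence reading. Line: DT40 Tdp1-/- complemented with hTDP1; camptothecin omitted.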
PLK1 PBD block: PLK1 (human) polo-box domain binding inhibition | P53350 | Plk1 PBD binding of FITC phosphopeptide, fluorescence polarization | Potency, µM, for the others: max response, negative = inhibition, usual class: inhibitors | 360,000 compounds, 2.8% hits; further: series mostly up to about 57 µM; nearly all actives have a fitted effect of over 65% in size
GCN5L2 inh: GCN5L2 (KAT2A) acetyltransferase inhibition. AID 504327. Potency, µM (highest dose often 58.9 µM), for the others: top-dose activity change, negative = inhibition, usual class: inhibitors. GCN5L2 HAT assay, ThioGlo1 CoA-SH fluorescence. 390,000 compounds, 0.21% hits
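Enzyme at 20nM final was mixed with library compounds for 15 min at room temperature. Peptide H3(1-25) at 75uM, acetyl-CoA at 70uM and ThioGlo1 at 50uM were then added. Plates were read immediately and after 20 min (Ex340nm/Em540nm).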
* hit, by the source's call; ? = inconclusive; . = no result given; [ ] = dose if it differs, or a comment. Sampled rows, rich in hits. Any-hit rate of the full collection: about 18%. The call rests on the fitted dose curve; in most records, active means well fitted curve in the direction sought with a large enough effect; inconclusive means small, poorly fitted or top-dose-only effect, or another doubt; inactive means no such curve, though single readings can be large; an effect the other way counts as inactive or inconclusive. On the % scale 0 is the no-effect control and ±100 the full control effect; potency means the concentration at half of the fitted maximal effect.

SMILES	TDP1 block	VDR inhibitor	TDP1 cell CPT	TDP1 cell noCPT	PLK1 PBD block	GCN5L2 inh
COc1ccc(NC(=O)NC2COc3ccccc3C2)cc1Cl (configuration not stated)	5%	5%	-25%	-14%	.	-14%
CCc1ccc(CN2CCc3nc(N4CCN(CC)CC4)ncc3C2)cc1	4%	8%	?	16µM*	.	4%
O=C(COc1ccc(S(=O)(=O)NC2CCCCC2)cc1)N1CCN(c2cccc(Cl)c2)CC1	9%	19%	?	16µM*	-3%	-7%
C[C@@H]1[C@H](c2ccccc2)OCCS(=O)(=O)N1Cc1ccc(Cl)cc1	.	.	11µM*	10µM*	.	.
Cc1ccccc1CNC(=O)C(=O)NCC(c1ccco1)S(=O)(=O)c1cccs1 (configuration not stated)	3%	-2%	?	-3%	.	-5%
COc1ccccc1NC(=S)NCCc1ccccc1	5%	?	-4%	21µM*	?	-6%
COc1ccccc1C(=O)Nc1ccccc1N1CCOCC1	4%	7%	?	?	-18%	1%
CCn1c2ccccc2c2cc(CN3CCN(Cc4ccccc4F)CC3)ccc21	-5%[12.3 µM]	-8%	?	?	.	-2%
Cc1ccc(/C=N/N(C)S(=O)(=O)c2ccc(C)cc2)cc1	.	-2%	23µM*	21µM*	-2%	-3%
Cc1ccc(CNC(=O)CN2C(=O)CSc3ccc(S(=O)(=O)N4CCC(C)CC4)cc32)cc1	2%	3%	?	-17%	-3%	-7%
CCn1c2ccccc2c2cc(NC(=O)C3CCN(S(=O)(=O)c4cccs4)CC3)ccc21	1%	-5%	16µM*	21µM*	4%	-8%
CN(C)S(=O)(=O)c1ccc(NC(=O)C2CC(=O)N(Cc3ccccc3)C2)cc1 (configuration not stated)	3%	15%	7%	-8%	-10%	-15%
CCCC1=Nc2cc(C(=O)NC3CCCC3)ccc2Sc2ccc(C)cc21	0%	-3%	1.5µM*	1µM*	.	-12%
OCC1(CCCc2ccccc2)CCN(C2CCSCC2)CC1	.	-6%	-17%	-23%	-6%	-2%
COc1ccc(C[C@H]2CN3C(=NC[C@@H]3C(C)C)N2C[C@H](C)NC(=O)c2ccc(C)c(Br)c2)cc1	5%	?	29µM*	18µM*	?	8%
COc1ccc(Cc2nnc(SCC(=O)c3ccccc3)o2)cc1	10%	9%	?	?	-7%	-1%
Cc1ccccc1-c1nccc(NCCN2CCOCC2)n1	.	?	-6%	8%	.	-18%
Cc1c([N+](=O)[O-])cnc(Sc2ccccc2)c1[N+](=O)[O-]	.	?	?	9.2µM*	?	.
COc1cccc(C2=NNC(=NCc3ccccc3)SC2)c1	8%	12%	?	?	-24%	-4%
Cc1onc(-c2c(Cl)cccc2Cl)c1-c1nnc(-c2ccc(Cl)cc2)o1	6%	3%	?	16µM*	-5%	-6%
CCOC(=O)N1CCN(C(=O)Cc2ccccc2OC)CC1	.	4%	-12%	-12%	-20%	1%
CCC(=O)NC(=S)Nc1ccc(NC(=O)COc2ccc([N+](=O)[O-])cc2)cc1	5%	5%	?	23µM*	-10%	-3%
CCc1cc2c(cc3c(=O)n(CC(=O)N4CCCCC4)nc(CC)n32)s1	5%	3%	?	?	.	-5%
Cc1cccc(NC(=O)CN2C(=O)CCSc3ccc(S(=O)(=O)N4CCOCC4)cc32)c1C	35µM*	-22%	?	1%	?	-8%
CCOC(=O)[C@]12CCC=C1N(Cc1cccc3ccccc13)C(=O)[C@H](CC(=O)N1CCCCC1)C2	.	.	?	26µM*	3%	.
SMILES	TDP1 block	VDR inhibitor	TDP1 cell CPT	TDP1 cell noCPT	PLK1 PBD block	GCN5L2 inh
CSc1cccc(NC(=O)c2sc3nc4n(c(=O)c3c2C)CCC4)c1	4%	-15%	?	-11%	-7%	-8%
CCOc1ccc(N2CC(c3nc4ccccc4n3CCCOc3ccccc3OC)CC2=O)cc1 (configuration not stated)	0%	15%	?	8.2µM*	.	-15%
Cc1cccc(Sc2c(C=O)c3ccccc3n2C)c1	-3%	0%	6%	-13%	-2%	-16%
Cc1cnc(CNc2ncncc2-c2cccc(C#N)c2)cn1	.	-26%	-6%	0%	.	-3%
O=C(COc1ccc([N+](=O)[O-])cc1Cl)N1CCOCC1	-1%	2%	-11%	-10%	2%	4%
CC(=O)c1ccc(N2CCN(C(=O)CCS(=O)(=O)c3ccc4c(c3)NC(=O)CS4)CC2)cc1	2%	4%	18µM*	?	-3%	-10%
Cc1ccc(NC(=O)CSc2nnc(C)c(=O)n2N)cc1Cl	1%	2%	0%	0%	-14%	-5%
C=CCN1c2ccccc2Sc2cnccc21	.	.	?	18µM*	-9%	.
O=C(NC(=S)Nc1ccc(CN2CCCCC2)cc1)c1cc2ccccc2o1	-4%	-17%	23µM*	21µM*	-7%	-4%
O=C1/C(=C/c2ccccc2F)SC(=S)N1CC(=O)N1CCCCC1c1cccnc1 (configuration not stated)	8%	-5%	3.7µM*	3.7µM*	-8%	-7%
COc1cc(OC)c(C(=O)COc2ncnc3ccccc23)c(OC)c1	2%	-3%	?	?	-10%	-5%
COc1ccc(OCc2cc(C3Nc4ccccc4C(=O)N3Cc3ccccc3)ccc2OC)cc1 (configuration not stated)	1%	.	.	.	.	.
COC(=O)[C@@]1(Cc2ccc(OC)cc2)[C@H]2c3cc(C(=O)N4CCCC4)n(CCc4c[nH]c5ccc(O)cc45)c3C[C@H]2CN1C(=O)c1ccccc1	7%	.	.	.	.	-7%
COC(=O)c1ccc(NC(=O)C(=O)NCCc2sc(-c3cccc(F)c3)nc2C)cc1	1%	-3%	12µM*	?	.	-9%
CCOCCn1ccc2c(OCC(=O)NCc3ccccc3)cccc2c1=O	3%	3%	-14%	-15%	1%	0%
O=C(C[n+]1csc2ccccc21)c1ccc(O)c(O)c1	.	.	?	16µM*	.	.
Cc1cc(C)cc(NC(=O)/C=C/c2ccc([N+](=O)[O-])s2)c1	0%	-7%	?	1.2µM*	-21%	18%
CC(=O)c1c(C)[nH]c(C(=O)OCC(=O)c2ccc(C)s2)c1C	1%	14%	23µM*	18µM*	-14%	0%
